These results are taken from PubChem BioAssay AID1347076 (National Center for Advancing Translational Sciences (NCATS), 2019).

Out of some 400,000 compounds screened, about 13,000 (3.2%) were called active. A call without a number means that no potency is given here. Roughly 18% stayed inconclusive and do not appear here. The sample holds actives, similar compounds and a random draw of the others, so the mix is not that of the screen. Calls come from the whole dose curve; as a rule, active = well fitted cell-killing curve with a large enough effect; inconclusive = small, poorly fitted or top-dose-only effect, or effect the other way; inactive = flat fitted curve, though single readings scatter.
Potency is the fitted concentration of half-maximal effect.

A short description of this assay: qHTS assay for MDR1-selective chemotherapeutics: Primary screen using the drug-selected MDR subline cells KB-V1. Note: nearly all actives have a fitted effect of over 60% in size. The note with it: KB-V1 MDR cells viability, CellTiter-Glo, 72 h; series mostly up to 46.1 µM. The method in brief: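 Cytotoxicity via CellTiter-Glo luminescence after 72 h compound exposure at 37 degrees C. Cells: drug-selected KB-V1 line, DMEM phenol-red free plus 10% FBS. Compounds tested at multiple concentrations; normalized data fitted to concentration-effect curves.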
In general terms: In qHTS, concentration-response curves come from the screen itself.
On to `CCN(C(=O)CSc1nnc(-c2ccncc2)o1)c1ccccc1`, for which the Potency entry is “inactive”.
The same measure for `Cc1cccc(CNC(=O)c2cnc3sc(N4CCCCC4)nn3c2=O)c1`: “inactive”; for `Cc1ccc(S(=O)(=O)N(C)C)cc1NC(=O)COC(=O)/C=C/c1cccs1`: “inactive”; for `C=CCn1c(=O)c(C(=O)NCc2ccc3c(c2)OCO3)c(O)c2ccccc21`: “inactive”.
The same measure for `Cn1c(C(=O)NCCCN2CCN(c3cccc(Cl)c3)CC2)cc2c(=O)n(C)c3ccccc3c21`: “inactive”; for `C=CCNC(=O)c1ccc2nc(-c3ccco3)c(-c3ccco3)nc2c1`: “inactive”.
Consider `CCOC(=O)N/N=C/c1cn(Cc2ccccc2Cl)c2ccccc12`, for which the Potency was 5.8 µM (active).
The same measure for `CC1(C(=O)NS(=O)(=O)c2ccccc2)CCN1C(=O)C1CCCCC1` (centres undefined): “inactive”; for `CC1(C)CC(=O)C=C(c2ccc(COC(=O)c3cc(F)cc(F)c3)cc2)C1=O`: “inactive”.
The same measure for `N#Cc1ccc[n+](CC(=O)c2ccc(F)cc2)c1`: “inactive”.
Turning to `O=S(=O)(c1ccc(SCc2ccc(Br)cc2)nc1)N1CCOCC1`, the Potency was 13 µM (active).
With `CCC(C(=O)Nc1cc(OC)ccc1OC)n1c(=O)c(C(F)(F)F)nc2ccccc21` (centres undefined), the Potency result was “inactive”.
Consider `CCN(CC)Cc1nc2sc(C)c(C)c2c(=O)[nH]1`, for which the Potency entry was “inactive”.
The same measure for `Cc1nonc1NC(=O)c1oc2ccccc2c1C`: “inactive”; for `COC(=O)C[C@@H]1C=C[C@@H](NC(=O)c2ccc3c(c2)OCO3)[C@@H](CO)O1`: “inactive”.
With `CCc1cccc(NC(=O)Cn2nc(CC)n3c(cc4cc(C)ccc43)c2=O)c1`, the Potency entry is “inactive”.
Take `CC(=O)c1c(N2CCN(c3ccc(F)cc3)CC2)nc(=S)n(-c2ccccc2)c1C`: the Potency result was “inactive”.
The same measure for `COCOCCn1cc(CN2CCS(=O)(=O)N(Cc3ccc(-c4cccc(N(C)C)c4)cc3)C(CC(C)C)C2=O)nn1` (centres undefined): “inactive”; for `CN(C)Cc1cn(-c2ccccc2)nc1-c1ccccc1`: “inactive”.
The same measure for `CCCCn1c(SCC(=O)NCCc2ccc(OC)c(OC)c2)nc2c1c(=O)n(C)c(=O)n2C`: “inactive”.
The same measure for `COc1cc(CCN=Cc2ccccc2O)c([N+](=O)[O-])cc1OC`: “inactive”.
Consider `CC1CCN(C(=O)c2ccc(S(=O)(=O)Cc3cc(F)ccc3F)c([N+](=O)[O-])c2)CC1`, for which the Potency was 14.6 µM (active).
`Cc1ccc(N(CC(=O)NCC(C)c2ccccc2)S(=O)(=O)N(C)C)cc1` (centres undefined): the Potency entry is “inactive”.
For the compound `O=C1O/C(=C\c2ccc(O)cc2)C(O)=C1c1ccc(O)cc1`, the Potency entry is “inactive”.
Turning to `CC(NC(=O)CC1SC(N)=NC1=O)c1ccccc1` (centres undefined), the Potency entry is “inactive”.
As for `Cc1ccc(NC(=O)c2cc3ccccc3o2)cc1`, the Potency entry was “inactive”.
The same measure for `CC(=O)Nc1cccc(C(=O)OCC(=O)Nc2nnc(-c3ccccc3)o2)c1`: “inactive”; for `CN(C)CCCN(C(=O)c1ccc(S(=O)(=O)N2CCCCCC2)cc1)c1nc2ccc(Br)cc2s1`: 23.1 µM (active).
The same measure for `O=C(COC(=O)CCc1ccc(S(=O)(=O)N2CCOCC2)cc1)Nc1cccc(Cl)c1`: “inactive”; for `COc1ccc(C=C2CCC3C(CCCC34OCCO4)C2=O)cc1` (centres undefined): “inactive”; for `CC1(C(=O)NS(=O)(=O)c2ccc(C#N)cc2)CCN1C(=O)CC1CCCC1` (centres undefined): “inactive”.
With `COc1ccc(S(=O)(=O)N(C)C)cc1NC(=O)COC(=O)c1n[nH]c2ccccc12`, the Potency entry is “inactive”.
For `CCc1nc2c(OCc3cccc(OC)c3)cccn2c1N(C)C(=O)C(C)C`, the Potency entry was “inactive”.
Regarding `Cc1cc(C(=O)CSc2nc(N)cc(=O)[nH]2)c(C)n1Cc1ccco1`, the Potency entry is “inactive”.
For the compound `CCOc1ccc(CN(Cc2ccco2)S(=O)(=O)c2ccc(-n3cnnn3)c(OC)c2)cc1`, the Potency entry is “inactive”.
Regarding `CC(C)(C)c1ccc(S(=O)(=O)NC(=O)C2(C)CCN2C(=O)CC2CC2)cc1` (centres undefined), the Potency entry was “inactive”.
Take `CN(C)c1ccc(/C=C2\C=Cc3ccccc32)cc1Br`: the Potency entry was “inactive”.
As for `O=C(c1cn2ccccc2n1)N1CCc2c([nH]c3ccccc23)C1c1ccccn1` (centres undefined), the Potency entry is “inactive”.
The same measure for `CC1(C(=O)NCc2ccccc2)CSCC(=O)N1CCCN1CCOCC1` (centres undefined): “inactive”; for `C[C@H]1CN([C@@H](C)CO)C(=O)c2cc(-c3ccccc3F)cnc2O[C@H]1CN(C)C(=O)C1CCOCC1`: “inactive”.
Turning to `COc1ccc2c(CNCCc3ccccc3C)c(C(=O)O)n(Cc3ccccc3C)c2c1`, the Potency entry was “inactive”.
The same measure for `COc1ccc([N+](=O)[O-])cc1NC(=O)C(C)OC(=O)C1c2ccccc2Oc2ccccc21` (centres undefined): 9.2 µM (active).
On to `N#CCSc1nc2c(c(=O)n1Cc1ccccc1)C1(CCCC1)Cc1ccccc1-2`, for which the Potency entry is “inactive”.
On to `CCCn1nc(NS(=O)(=O)c2ccccc2)c2cc3cc(C)ccc3nc21`, for which the Potency is 14.6 µM (active).
In the case of `O=C(NCc1cccnc1)c1cc(C2CCCN(C(=O)C3CCCCC3)C2)on1` (centres undefined), the Potency entry was “inactive”.
On to `Cc1cc2c(cc1C)N1C(=O)c3cc4ccccc4cc3NC(=O)C1C(=O)N2` (centres undefined), for which the Potency entry is “inactive”.
The same measure for `Cn1nc(C(F)(F)F)c(C(=O)Nc2cccc(C(F)(F)F)c2)c1SCc1ccc(Cl)cc1`: 18.4 µM (active).
Take `COc1ccccc1OCC(=O)Nc1ccccc1C(=O)NC1CC1`: the Potency result is “inactive”.
The same measure for `C[C@H]1CN([C@@H](C)CO)C(=O)CCCn2cc(nn2)CO[C@@H]1CN(C)S(=O)(=O)c1cccc(C#N)c1`: “inactive”; for `CC(C)COP(=O)(c1ccc(N(C)C)cc1)C(Nc1ccccc1)c1cccnc1` (centres undefined): 23.1 µM (active).
Turning to `Cc1cc(C)cc(-n2c(SCC(=O)NCC3CCCO3)nc3c([nH]c4ccccc43)c2=O)c1` (centres undefined), the Potency entry was “inactive”.
On to `COC(=O)C[C@@H]1C=C[C@@H](NC(=O)c2cccnc2)[C@@H](CO)O1`, for which the Potency result was “inactive”.
For `CCc1nc2ccc(C(=O)Nc3cccc(OC)c3)cn2c1N(CCC(C)C)CCN(C)C`, the Potency result was “inactive”.
The same measure for `CC(=O)Nc1ccc(NC(=O)CSCc2cnn(-c3ccccc3)c2-n2cccc2)cc1`: “inactive”; for `CCOC(=O)c1cn(Cc2cccc(C)c2)nn1`: “inactive”; for `C=CCn1c(SCC(=O)Nc2ccc(NC(C)=O)cc2)nc2sc(C)c(C)c2c1=O`: “inactive”.
For the compound `Cc1ccc(CNC(=O)CCNS(=O)(=O)c2ccc3c(c2)oc(=O)n3C)cc1`, the Potency entry was “inactive”.
`Cc1noc(C)c1C(=O)Nc1ccccn1`: the Potency entry is “inactive”.
The same measure for `CCc1ccc(Sc2cc(C(=O)NCCCOC(C)C)c3ccccc3n2)cc1`: “inactive”.
The same measure for `O=C(Nc1ncccc1O)c1ccc(C(=O)c2ccccc2)cc1`: 23.1 µM (active); for `Cc1ccc(C)c2sc(NC(=O)c3ccc(S(=O)(=O)N4CCCC4)cc3)nc12`: “inactive”; for `CCOc1cc(/C=N/O)ccc1OCc1ccccc1F`: “inactive”.
The same measure for `COc1ccc(CN2C(=O)C(CC(=O)NC3CCCCC3)CC(C(=O)N3CCOCC3)=C2C)cc1` (centres undefined): “inactive”; for `Cc1ccc([C@@H]2CC(=O)[C@@H]3CN(S(=O)(=O)c4ccc(C)cc4)[C@H](c4ccccc4F)C[C@@H]3N2S(=O)(=O)c2ccc(Cl)cc2)cc1`: “inactive”.
`CO[C@H]1O[C@@H]2O[C@@]3(C)CC[C@@H]4[C@@H](C)CC[C@@H]([C@H]1C)[C@@]24OO3`: the Potency result is “inactive”.
For `CN(C(=O)CSc1nnnn1-c1ccccc1)C1CCCCC1`, the Potency entry was “inactive”.
The same measure for `Nc1cc(=O)c2[nH]cnc2[nH]1`: “inactive”; for `O=C1c2cccc(OCC(=O)N3N=C(c4cccs4)CC3c3ccc(F)cc3)c2CCN1Cc1ccccc1` (centres undefined): 1.64 µM (active).
The same measure for `CC1CC(=O)Nc2ccccc2N1S(=O)(=O)c1cccs1` (centres undefined): “inactive”; for `CC1(C(=O)Nc2ccc3c(c2)OCCO3)CN(S(C)(=O)=O)CC(=O)N1Cc1cccc(F)c1` (centres undefined): “inactive”.
Regarding `CN1CCN(S(=O)(=O)c2ccc(NC(=O)c3ccco3)cc2)CC1`, the Potency entry was “inactive”.
The same measure for `O=C(CN1CCN(S(=O)(=O)c2ccc(Cl)s2)CC1)N1CCCCC1`: “inactive”; for `CCS(=O)(=O)c1nc(S(=O)(=O)c2ccc(C)cc2)c(NCc2ccc(Cl)cc2)s1`: “inactive”.
As for `CC(Nc1nc(C(F)(F)F)nc2ccccc12)c1cccs1` (centres undefined), the Potency result is “inactive”.
`Cc1ccc(-c2noc(CSc3nnc(-c4ccccc4)n3C)n2)cc1`: the Potency entry was “inactive”.
Take `CN(c1ccccc1)c1nc(N)c([N+](=O)[O-])c(NCc2ccco2)n1`: the Potency was 20.6 µM (active).
Consider `CC1CCCCN1S(=O)(=O)c1ccc(F)c(C(=O)Nc2ccccc2C(F)(F)F)c1` (centres undefined), for which the Potency result was “inactive”.
As for `Cn1c(=O)c2c(nc(Oc3ccc(C#N)cc3)n2Cc2ccc(Cl)cc2Cl)n(C)c1=O`, the Potency result is “inactive”.
Consider `O=C(Cn1nc(C(F)(F)F)c2c1CCCC2)Nc1ccc(Cl)cc1`, for which the Potency entry is “inactive”.
The same measure for `COc1ccc(-c2nc3c4ccccc4n(CC(=O)Nc4ccc(C(C)=O)cc4)c(=O)n3n2)cc1`: “inactive”; for `COc1ccc(C(=O)O/N=C(\N)Cc2ccc(Cl)cc2Cl)cc1OC`: 23.1 µM (active).
`CCOC(=O)C1=CCC(c2ccc(F)cc2)N(S(=O)(=O)c2ccc(C)cc2)C1` (centres undefined): the Potency result was “inactive”.
The same measure for `Cc1nc2ccccn2c(=O)c1NC(=O)c1ccc(Br)o1`: “inactive”; for `Cc1ccc(S(=O)(=O)N(C)C)cc1NC(=O)/C=C/c1cccs1`: 14.6 µM (active).
The same measure for `CSCCC(C(=O)NC(C)(C)C)n1c(-c2ccccc2)nc2ccccc21` (centres undefined): “inactive”; for `O=C(C(=O)N1CCC(c2ccccc2)CC1)c1ccccc1`: “inactive”; for `Cc1ccc(-c2noc(CSc3nnnn3-c3ccccc3)n2)cc1`: “inactive”.
The same measure for `COc1ccc(NC(=O)N2CCCC(c3nc(-c4ccc(F)cc4)no3)C2)cc1` (centres undefined): “inactive”; for `Cc1ccc(S(=O)(=O)N2C[C@H]3n4c(=O)ccc(=O)n4C[C@H](OC(=O)NC4CCCC4)[C@@]3(O)C2)cc1`: “inactive”; for `COc1ccc([C@H]2N[C@]3(CCCN(Cc4ccco4)C3=O)[C@H]3C(=O)N(C)C(=O)[C@@H]23)cc1`: “inactive”.
As for `C[C@H]1CN([C@@H](C)CO)C(=O)CCCn2nncc2CO[C@@H]1CN(C)Cc1ccc(Oc2ccccc2)cc1`, the Potency entry was “inactive”.
Turning to `Cc1cccc(-n2c(SCC(N)=O)nc3c(c2=O)C2(CCCCC2)Cc2ccccc2-3)c1`, the Potency is 18.4 µM (active).
With `O=C(Cc1ccccc1)N/N=C/c1ccc(Cl)cc1Cl`, the Potency was 23.1 µM (active).
The same measure for `Cc1cc(C(=O)NNC(=O)c2ccccc2O)c(C)o1`: “inactive”.
The same measure for `Cc1ccc2nc(NCCCNC(=O)c3cnccn3)c(C#N)cc2c1`: “inactive”; for `Cc1cccc(NC(=O)CN2CCCN(S(=O)(=O)c3ccc(Br)s3)CC2)c1`: “inactive”; for `O=[N+]([O-])c1ccc(NS(=O)(=O)c2ccccc2)c(Cl)c1`: 23.1 µM (active).
For the compound `CCCCc1c(-c2ccc(Br)cc2)ncn1CCc1ccccc1OC`, the Potency is 20.6 µM (active).
The same measure for `COCCNc1ncnc2c1ncn2[C@H]1CN(Cc2ccc(OC)cc2)C[C@@H](CO)O1`: “inactive”.
`CCOC(=O)C1CCN(C(=O)Nc2ccc(C)c(Cl)c2)CC1`: the Potency entry is “inactive”.
On to `COc1ccc(CCNC(=O)CSc2nc3[nH]ncc3c(=O)n2-c2cccc(C(F)(F)F)c2)cc1OC`, for which the Potency entry was “inactive”.
The same measure for `CC(NCC(=O)Nc1ccccc1C(=O)NC1CC1)c1ccccc1Cl` (centres undefined): 18.4 µM (active); for `CCC(O)CNc1nc(-n2nc(C)cc2C)nc2sc3c(c12)CC(C)(C)OC3` (centres undefined): 2.59 µM (active); for `Cc1nn(CC(=O)NCc2ccccn2)c(C)c1[N+](=O)[O-]`: “inactive”.
